High-throughput results: PubChem, National Center for Advancing Translational Sciences (NCATS)
AmpC inh detg = blocks E. coli AmpC beta-lactamase in detergent assay | AmpC hydrolysis of nitrocefin, absorbance 480 nm, 0.01% Triton | Potency, µM (titrated, usually from 114 µM), hits mostly inhibitors | 370,000 compounds, 0.041% hits | AID 485294; also: nearly all actives have a fitted effect of over 25% in size
Target sequence (P00811 whole entry, looked up): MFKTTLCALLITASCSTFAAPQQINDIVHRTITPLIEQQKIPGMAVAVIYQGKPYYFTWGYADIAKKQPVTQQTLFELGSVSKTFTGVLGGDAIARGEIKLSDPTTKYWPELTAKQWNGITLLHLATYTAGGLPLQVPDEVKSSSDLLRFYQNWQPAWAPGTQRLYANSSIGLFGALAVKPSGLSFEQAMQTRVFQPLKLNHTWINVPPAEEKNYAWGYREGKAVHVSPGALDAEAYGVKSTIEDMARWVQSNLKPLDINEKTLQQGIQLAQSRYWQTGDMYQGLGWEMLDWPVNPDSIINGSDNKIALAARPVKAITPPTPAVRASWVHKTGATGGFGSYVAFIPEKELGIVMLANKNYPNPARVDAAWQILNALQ
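20 mM phosphate pH 7.0 + 0.01% (detergent screen) or 0.0001% Triton X-100; 5.3 nM AmpC reagent; cpd preinc 15 min RT; nitrocefin (800 uM stock) to start; A480 q20 s × 4 min; Activity was normalised to no-enzyme and no-compound control wells.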
HCMV antiviral = human cytomegalovirus inhibition | AID 1259415 | HFF cells, HCMV-luciferase reporter, 72 h; hits give low values | activity change, negative = inhibition, % at 57.5 µM | 410,000 compounds, 4.5% hits; in the data active = activity change below about -60%; inconclusive = no clear call, values can overlap the other calls; inactive = above about -39%
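HFF cells seeded 16 h at 37C, treated with compounds, infected with luciferase-reporter HCMV at MOI 1 PFU/cell; luciferase read at 72 h post infection, normalized to buffer-only and Salinomycin controls.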
HCV inhibitor = inhibitors of hepatitis C virus infection; AID 651820; 340,000 compounds, 3.4% hits; Huh7.5.1 HCVcc-Cre infection, luciferase reporter, 44 h; Potency, µM (titrated, usually from 41.8 µM), actives largely listed as inhibitors
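Compounds are dispensed onto cells plated 4 h earlier at 1,000 per well, with HCVcc-Cre virus (about 0.5 moi) added next. Following 44 h of culture, luminescent signal is measured for 15 sec after 15 min with substrate at room temperature.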
FMDV inh = foot and mouth disease virus antiviral activity. FMDV antiviral cell-based qHTS. Potency, µM (top dose mostly 57.9 µM), actives largely listed as inhibitors. 410,000 compounds, 1.2% hits; calls by dose curve; tested in HEK293T cells; also: read-out not given here; nearly all actives have a fitted effect of over 45% in size
AmpC no deterg = blocks E. coli AmpC beta-lactamase in detergent-free assay; P00811; Potency, µM (series often up to 57.1 µM), actives largely listed as inhibitors; 330,000 compounds, 0.52% hits; AID 485341; AmpC nitrocefin hydrolysis, absorbance 480 nm, 0.0001% Triton; also: nearly all actives have a fitted effect of over 20% in size
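20 mM phosphate pH 7.0 + 0.01% (detergent screen) or 0.0001% Triton X-100; 5.3 nM AmpC reagent; cpd preinc 15 min RT; nitrocefin (800 uM stock) to start; A480 q20 s × 4 min; Activity was normalised to no-enzyme and no-compound control wells.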
Of the large screens only hits and unclear results are named; the others gave an inactive call. Rows were chosen to be rich in hits. Some 7.3% of all compounds tested hit in one or more screens of this group. Unless noted, calls follow the shape of the dose curve; as a rule, active = well fitted curve in the direction sought with a large enough effect; inconclusive = small, poorly fitted or top-dose-only effect, or another doubt; inactive = no such curve, though single readings can be large; an effect the other way counts as inactive or inconclusive.

CCCc1cc(=O)oc2cc(OCC(=O)NCCN3CCOCC3)c(Cl)cc12	HCMV antiviral -79.1 (no result: AmpC inh detg, HCV inhibitor, AmpC no deterg)
Cc1ccc2nc3sc(C(=O)N4CCCc5ccccc54)c(N)c3cc2c1	HCMV antiviral -90, HCV inhibitor inconclusive
CCc1ccccc1NC(=O)CSC1=Nc2ccccc2C2=NC(Cc3ccccc3)C(=O)N12 (stereo not drawn)	none (no result: HCV inhibitor, AmpC no deterg)
CN1CCN(CC(O)COc2ccccc2)CC1 (stereo not drawn)	none
CCc1c(C)nc2c(Br)cccc2c1SCCC#N	HCMV antiviral inconclusive, HCV inhibitor inconclusive, FMDV inh inconclusive
CCOc1ccc(CCN2C(=S)N([C@@H](CC(C)C)CN3CCC[C@@H]3CN3C(=S)NC[C@@H]3CC(C)C)C[C@@H]2Cc2ccc(O)cc2)cc1	HCMV antiviral -98 (no result: AmpC inh detg, HCV inhibitor, AmpC no deterg)
CCN(CC)C(=O)CSc1nc2c(sc(=S)n2-c2ccccc2)c(=O)n1Cc1ccco1	AmpC inh detg inconclusive, HCMV antiviral -67.5, HCV inhibitor 10µM, FMDV inh inconclusive
N=c1n(Cc2ccccc2)c2ccccc2n1CC(O)COc1ccccc1 (stereo not drawn)	HCMV antiviral inconclusive, HCV inhibitor 14.1µM, FMDV inh inconclusive
COc1ccc(C(N)c2csc(Nc3ccc(C(F)(F)F)cn3)n2)cc1 (stereo not drawn)	none (no result: AmpC inh detg, HCV inhibitor, AmpC no deterg)
NC(=O)c1cccc(-c2ccnc3c2CC(C(=O)Nc2cccc(C(F)(F)F)c2)O3)c1 (stereo not drawn)	FMDV inh 28.2µM (no result: AmpC inh detg, HCV inhibitor, AmpC no deterg)
O=C(Nc1cc(C(F)(F)F)ccc1N1CCCCC1)c1cccc([N+](=O)[O-])c1	HCMV antiviral -76.8, HCV inhibitor inconclusive
CCn1c(COc2ccccc2C)nnc1SCc1nc2ccccc2c(=O)[nH]1	none (no result: HCMV antiviral, HCV inhibitor, FMDV inh)
CCc1cccc(C)c1NC(=O)Cn1nc(C)c2nn(-c3ccc(Cl)cc3)c(C)c2c1=O	HCMV antiviral -62 (no result: HCV inhibitor, AmpC no deterg)
COc1cc(Cl)c(C)cc1NC(=O)c1sc2nc3n(c(=O)c2c1C)CCCCC3	none (no result: HCV inhibitor, AmpC no deterg)
Cc1cccc(N2CCN(C(=O)C3CCN(S(=O)(=O)c4cccc5nsnc45)CC3)CC2C)c1 (stereo not drawn)	HCMV antiviral inconclusive, HCV inhibitor 11.2µM, FMDV inh 25.1µM, AmpC no deterg inconclusive
Cc1noc2ncnc(Sc3ccccc3Cl)c12	HCMV antiviral -78.8, HCV inhibitor inconclusive, FMDV inh 39.8µM
Cc1ccc(CNC(=O)CCCCn2c(=O)c3ccccc3n(Cc3c(C)cc(C)cc3C)c2=O)cc1	none (no result: HCV inhibitor, AmpC no deterg)
O=C(CN1C(=O)c2ccccc2S1(=O)=O)c1ccc2c(c1)OCCCO2	HCMV antiviral -96, FMDV inh 3.2µM
Cc1cc[n+](CC(=O)c2ccc(NC(=O)c3ccccc3)cc2)cc1	none
Cc1ccc(S(=O)(=O)N(C)CCCC(=O)Nc2ccncc2)cc1	HCV inhibitor 5.6µM, FMDV inh inconclusive
Cc1ccc(NC(=O)c2ccc(NCCCN3CCC(C)CC3)c([N+](=O)[O-])c2)c(C)c1	HCMV antiviral inconclusive, HCV inhibitor 11.2µM
CCOC(=O)c1c(Cc2cccc(Cl)c2)c[nH]c1C	HCMV antiviral -62
O=C(O)CCn1c(-c2ccccn2)nc2ccccc21	AmpC inh detg inconclusive
O=C(COc1ccccc1-c1ccccc1)N/N=C/c1ccc2ccccc2c1	HCMV antiviral -100.3, HCV inhibitor inconclusive
Cc1ccc(O)c(/C=N/NC(=O)Cc2ccc(Cl)cc2)c1	HCMV antiviral -99.4, HCV inhibitor inconclusive
COc1ccc(/C(C)=N/Nc2nc(C)cc(-c3ccccc3)n2)cc1	HCMV antiviral -93.5, HCV inhibitor 10µM, FMDV inh inconclusive (no result: AmpC inh detg, AmpC no deterg)
COc1ccc(NC(=O)C2Cc3c(-c4ccncc4)ccnc3O2)cc1OC (stereo not drawn)	none (no result: AmpC inh detg, HCV inhibitor, AmpC no deterg)
O=C1/C(=C/c2cccnc2)SC(=S)N1Nc1ccccc1	none
COc1cccc(CN2CCCC(c3nc(-c4ccncc4)ncc3-c3ccccc3)C2)c1O (stereo not drawn)	none (no result: AmpC inh detg, HCMV antiviral, HCV inhibitor, AmpC no deterg)
CC(C)NC(=O)C1(C)CCN1C(=O)c1c(F)cccc1F (stereo not drawn)	none (no result: AmpC inh detg, HCV inhibitor, AmpC no deterg)
N#Cc1nc(Nc2cccc(Cl)c2)c2ncn(C3CCCC3)c2n1	HCMV antiviral -87 (no result: HCV inhibitor)
CC(C)c1ccc(Nc2cc(C(=O)NCCCN(C)Cc3ccccc3)c3ccccc3n2)cc1	none (no result: HCV inhibitor, AmpC no deterg)
